Source: PubChem
FLuc modulator = inhibits or activates purified firefly luciferase, miR-21 counter-screen; hit rate 6.9% among 360,000; AID 588342; Potency, µM (top dose mostly 57.5 µM), for the others: top-dose activity change, negative = inhibition, hits mostly inhibitors; purified FLuc, Km substrates, luminescence inhibition; P08659;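 further: plate controls were vehicle for no effect and reference inhibitor for full effect; nearly all actives have a fitted effect of over 55% in size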
Target sequence (P08659 whole entry, looked up): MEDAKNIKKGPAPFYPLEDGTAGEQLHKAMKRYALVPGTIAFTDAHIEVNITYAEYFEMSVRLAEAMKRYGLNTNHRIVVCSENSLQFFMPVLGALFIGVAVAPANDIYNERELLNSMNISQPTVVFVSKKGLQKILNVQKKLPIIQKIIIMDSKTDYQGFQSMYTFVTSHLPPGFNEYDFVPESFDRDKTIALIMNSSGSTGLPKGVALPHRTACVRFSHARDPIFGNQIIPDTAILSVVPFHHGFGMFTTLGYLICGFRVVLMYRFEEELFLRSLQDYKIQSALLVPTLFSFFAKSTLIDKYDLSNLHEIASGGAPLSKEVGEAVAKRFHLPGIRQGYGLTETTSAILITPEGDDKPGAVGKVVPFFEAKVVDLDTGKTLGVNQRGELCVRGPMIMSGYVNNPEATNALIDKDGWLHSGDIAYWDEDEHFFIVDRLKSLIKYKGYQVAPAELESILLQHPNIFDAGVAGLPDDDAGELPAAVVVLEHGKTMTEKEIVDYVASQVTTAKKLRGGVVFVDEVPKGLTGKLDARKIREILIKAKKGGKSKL
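Biochemical qHTS of compounds, final roughly 60 µM downward over six points, against 10 nM purified firefly luciferase using Km concentrations of substrates (10 uM D-luciferin, 10 uM ATP) in Tris acetate pH 7.5 buffer; luminescence output.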
Luc counter = blocks Kinase-Glo luciferase, a counter-screen artifact; Q27757; Kinase-Glo luciferase, ATP luminescence, 8 min; Potency, µM (top dose mostly 38.3 µM), without a hit: top-dose activity change, negative = inhibition, most hits filed as inhibitors; hit rate 0.28% among 200,000; AID 1379; further: on the % scale 0 is the no-effect control and ±100 the full control effect; nearly all actives have a fitted effect of over 60% in size
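Kinase-Glo luciferase light output from ATP and luciferin was measured with 10 uM ATP, within the enzyme's linear range. Buffer: 50 mM imidazole pH 7.2, 50 mM KCl, 7 mM MgCl2, 0.01% Tween 20, 0.05% BSA; luminescence read after 8 min at ambient temperature.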
Rab9 prom act = activators of Rab9 promoter. Huh7 Rab9 promoter-luciferase reporter, luminescence, 24 h. Potency, µM (doses to about 9.22 µM), for inactives: top-dose activation, negative = inhibition, usual class: activators. hit rate 2.8% among 320,000. AID 485297; further: % of control where 0% means no effect; nearly all actives have a fitted effect of over 60% in size
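Luminescence read-out: Huh7 cells stably expressing Rab9-luciferase, treated 24 h with compound at 37 °C, then lysed with luciferase reagent for 10 min at ambient before reading.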
NPC1 prom act = activators of NPC1 promoter; Huh7 NPC1 promoter luciferase reporter, 24 h; Potency, µM (series often up to 9.22 µM), inactives show top-dose activation, usual class: activators; hit rate 2.4% among 320,000; AID 485313; further: % of control where 0% means no effect; nearly all actives have a fitted effect of over 60% in size
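Quantitative HTS used a cell-based reporter: Huh7 cells stably bearing the NPC1 promoter upstream of luciferase were treated with compounds for 24 h, and promoter activation was read as luminescence.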
ELG1 genotoxic = induces genotoxicity in HEK293T cells with luciferase-tagged ELG1; hit rate 1.3% among 330,000; HEK293T ELG1-luciferase reporter, luminescence, 16 h; Potency, µM (highest dose often 46 µM), for the others: at the highest dose activity change, positive = activation, hits mostly activators; AID 504466; further: % of control where 0% means no effect; nearly all actives have a fitted effect of over 60% in size
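16 hr compound incubation (37 °C, 5% CO2) of HEK293T cells carrying luciferase-tagged ELG1; luciferase then measured by ONE-Glo luminescence after 30 min at RT.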
SMN2 splice enh = enhancers of SMN2 splice variant expression | HEK293 SMN2-luciferase splicing reporter, luminescence, 30-36 h | Potency, µM (highest dose often 46.1 µM), for inactives: top-dose activity change, positive = activation, most hits filed as activators | hit rate 2.8% among 210,000; further: % of control where 0% means no effect; nearly all actives have a fitted effect of over 55% in size
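HEK293 cells carry an SMN2 minigene-luciferase reporter in which exon 7 inclusion puts luciferase in frame. Cells were seeded at 2000 cells/well, attached for 10-12 hours, then exposed to compounds for 30-36 hours at 37C before ONE-Glo luminescence.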
An asterisk follows results filed as active; ? = inconclusive; nt = no result given; [ ] = dose if it differs, or a comment. Compounds with a hit are over-represented: about 7.5% of the library has one in this group of screens. The call rests on the fitted dose curve; in most records, active means well fitted curve in the direction sought with a large enough effect; inconclusive means small, poorly fitted or top-dose-only effect, or another doubt; inactive means no such curve, though single readings can be large; an effect the other way counts as inactive or inconclusive. Potency means the concentration at half of the fitted maximal effect.

SMILES	FLuc modulator	Luc counter	Rab9 prom act	NPC1 prom act	ELG1 genotoxic	SMN2 splice enh
O=C(Oc1ccc(Cl)cc1)c1ccc(COC(=O)c2cnccn2)cc1	12µM*	0.4%	-3.5%	-5.1%	9.3%	12.5%
Cc1cccc(/C(N)=N/OC(=O)c2cccc3ccccc23)c1	4.26µM*	nt	3.98µM*	3.55µM*	15.1%	nt
Cn1c(C(=O)NCc2ccccn2)cc2c(=O)n3ccccc3nc21	15.1µM*	2.1%	2µM*	?	?	14.1µM*
CC(=O)Oc1cccc(/C=c2\sc3nc(-c4ccco4)nn3c2=O)c1	-10.8%	8.2%	-0.2%	-2.4%	?	25.8%
Fc1ccc(-c2noc3ncnc(NCc4cccc(Cl)c4)c23)cc1	-9.9%	nt	nt	nt	nt	nt
Cc1cc(C)c(C(=O)CSc2nnc(C)s2)c(C)c1	-1.4%	1.4%	0.0%[1.84 µM]	-4.1%	-5.3%	-14.0%
O=C(/C=C/c1ccco1)Nc1cccnc1	19µM*	-28.2%	?	?	?	?
O=C(CCC(=O)c1ccc(Oc2ccccc2)cc1)Nc1cccc(Cl)c1	0.7%	0.2%	-1.3%	0.3%	1.0%	0.5%
CC(=O)Nc1ccc(SCC(=O)c2cc(C)n(-c3ccccc3)c2C)cc1	5.36µM*	2.3%	3.55µM*	?	?	-19.9%
N#C/C(=C\c1ccc(-c2ccc(C(=O)O)cc2)o1)c1nc2ccccc2[nH]1	9.53µM*	-1.8%	2.51µM*	3.98µM*	17.7%	?
Cc1ccc(C(=O)Nc2sc3c(c2C(=O)O)CCCCC3)o1	2.69µM*	7.94µM*	3.55µM*	3.55µM*	2.3%	12.6µM*
CN(CC(=O)Nc1ccc(Cl)cc1F)C1=NS(=O)(=O)c2ccccc21	nt	nt	nt	nt	0.7%	nt
O=C(NC(=S)Nc1ccc2cn[nH]c2c1)c1ccccc1	19µM*	-1.2%	4.47µM*	3.55µM*	2.9%	17.8µM*
CN(Cc1ccc(Cl)c(Cl)c1)C(=O)C1CSC2(C)CCC(=O)N12 (stereo not given)	-12.9%	nt	-1.4%	-1.7%	-1.2%	nt
CCOC(=O)/C=C1\SCC(=O)N1CC(=O)Nc1cc(S(=O)(=O)N(C)C)ccc1C	nt	nt	nt	nt	-0.2%	nt
C(=N\Nc1nc(-c2ccccc2)cs1)/c1cccs1	5.36µM*	-3.8%	?	20.9%	16.4µM*	7.94µM*
CC(C)(C)C1CCc2onc(C(=O)NC3CCCC3)c2C1 (stereo not given)	3.3%	-2.3%	-4.7%	1.5%	-0.9%	-32.6%
CN(C)/C=C1\SC(=S)N(c2ccc(F)cc2)C1=O	-15.2%	nt	20.3%	10.5%	11.8%	nt
Cc1nc2ccc(NS(=O)(=O)c3cccc([N+](=O)[O-])c3)cc2s1	nt	nt	nt	nt	-1.5%	nt
COc1ccc(/C=C2\SC(=S)N(CC(=O)N3CCN(C)CC3)C2=O)cc1	10.7µM*	nt	-6.3%	-3.2%	-0.1%	nt
CN(C)c1nc(N)c(C(=O)Nc2cccnc2)nc1Cl	nt	-11.2%	nt	nt	nt	11.2µM*
Cc1cc(NC(=O)c2cccc(COc3ccc(Br)cc3)c2)no1	9.53µM*	6.2%	0.447µM*	0.355µM*	0.651µM*	0.355µM*
Cc1ccc(C(=O)N2CCC(C)CC2)cc1NC(=O)c1nsc2ccccc12	-20.9%	nt	nt	nt	nt	nt
COC(=O)c1cc(C(=O)N2CCc3ccccc32)cc([N+](=O)[O-])c1	-0.3%	nt	5.2%	2.5%	4.1%	nt
Cc1cccc(-c2nc3ccccc3n3c(-c4ccccc4)c4c(=O)n(C)c(=O)n(C)c4c23)c1	0.0%	nt	nt	nt	nt	-3.0%
SMILES	FLuc modulator	Luc counter	Rab9 prom act	NPC1 prom act	ELG1 genotoxic	SMN2 splice enh
Clc1ccc(-n2ncc3c(NCc4cccnc4)ncnc32)cc1Cl	1.07µM*	nt	1.12µM*	0.501µM*	?	nt
CCOC(=O)c1noc2ncnc(Nc3ccc(F)cc3F)c12	-5.6%	nt	nt	nt	nt	nt
Cc1cccc(Nc2nc(-c3ccc(F)cc3)cs2)n1	5.36µM*	nt	3.55µM*	3.55µM*	?	nt
CCOc1ccc(C2c3c(-c4ccc(C)cc4)n[nH]c3C(=O)N2c2ccc(Cl)cc2)cc1 (stereo not given)	1.7%	nt	nt	nt	nt	-8.7%
Cc1ccc(OCCn2nc3ccccc3n2)c(C)c1	?	2.4%	18.2%	12.0%	18.4µM*	3.3%
COc1ccccc1CNC(=O)COC(=O)c1cccc(S(=O)(=O)N2CCOCC2)c1	-2.8%	nt	-2.5%	10.9%	-1.1%	nt
CC(C)(C)c1ccc(Oc2ccc(NC(=O)c3ccccc3C(=O)O)cn2)cc1	19µM*	nt	-1.3%	-0.7%	-6.4%	nt
CCOc1ccc2nc(NC(=O)c3ccco3)sc2c1	0.675µM*	nt	0.316µM*	0.316µM*	1.3µM*	nt
CCN(CC)c1ncnc2c1[nH]c1ccccc12	-18.8%	-3.4%	-11.2%	-0.2%	-7.3%	-66.7%
O=C(c1cc(COc2c(F)cccc2F)on1)N1CCC(c2ccccc2F)C1 (stereo not given)	15.1µM*	-3.5%	?	28.7%	?	nt
COc1cccc(CCNC(=O)CCc2nnc(-c3cc(C)oc3C)o2)c1	-2.9%	nt	-0.3%	-0.5%	3.8%	nt
CCCCC(=O)Nc1ccccc1C(=O)OCC(=O)c1ccc2c(c1)OCCO2	1.2µM*	-6.4%	?	29.4%	4.2%	-8.9%
Cc1ccc2cc3cc(C(=O)N4CCN(c5ccc(Cl)cc5)CC4)oc3nc2c1	0.9%	nt	nt	nt	nt	0.1%
O=C(Nc1ccc(OC(=O)c2cccs2)cc1)c1ccco1	2.69µM*	?	9.7%	0.0%	?	19.0%
COc1ccc(-c2ccc(C(=O)C3CC3)cc2)cc1	1.51µM*	nt	1.78µM*	2.82µM*	2.91µM*	nt
CCc1cccc2c(C(=O)COC(=O)c3nn(C)c(=O)c4ccccc34)c[nH]c12	13.5µM*	-1.1%	-1.0%	-1.9%	-19.2%	-2.5%
Cc1ccnc(NC(=O)CCC2CCCCC2)c1	10.7µM*	-1.8%	?	?	8.2µM*	?
COc1cccc(C(=O)Nc2cc(C(F)(F)F)ccc2Cl)c1	?	-4.9%	1.3%	1.5%	-0.6%	-14.2%
CN(CC(=O)Nc1ccccc1Cl)C(=O)Cn1cc(C(F)(F)F)cc(Cl)c1=O	-1.5%	nt	-11.5%	-11.0%	-2.1%	nt
Cc1ccc2oc(C(=O)Nc3nnc(CC(C)C)s3)cc(=O)c2c1	?	nt	nt	nt	nt	10.6%
Cn1c(C(=O)OCC(=O)NCc2ccc(F)cc2)cc2occc21	-0.8%	nt	0.5%	-1.2%	3.8%	nt
COC(=O)C1(CC(C)C)C=C2C(=C(C)C(=O)C2C)CN1 (stereo not given)	nt	-2.6%	nt	nt	nt	3.1%
COc1cccc(-c2nnc(-c3ccc(C(F)(F)F)cc3)o2)c1	?	-1.2%	?	?	?	22.4µM*
C=C1CCC2C(C)(CO)C(O)CCC2(C)C1C/C=C1\C(=O)OCC1O (stereo not given)	nt	-0.6%	nt	nt	nt	nt
Cc1ccc(C(=O)Nc2nccs2)cc1S(=O)(=O)N1CCCCC1	16.9µM*	6.8%	2.9%	0.2%	-1.8%	-32.1%
